# Experimental data as given in PubChem BioAssay.
# Test system: Fibrinogen (Alexa647-labelled)
# Assay: Alexa647-fibrinogen binding to printed small molecules – biochemical, small-molecule microarray, 635/667 nm fluorescence, artefact control for SMM control-protein annotation, profiling panel (AID 1131);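 also: z-score merges 667 nm fluorescence with per-spot signal-to-noise over triplicate slides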
# Settings: fibrinogen-A647 binding fluorescence, higher = more signal
row,Structure (SMILES),composite z-score
1,CON=C1[C@H]2CCn3c(=O)n(-c4ccccc4)c(=O)n3[C@H]2[C@H](O)[C@@H]2O[C@H]12,0.148
2,CC(C)=CCCC(C)=CCON=C1C[C@@H](O)[C@@H](O)[C@@H]2[C@@H]3C(=O)N(C(C)(C)C)C(=O)[C@@H]3CC[C@@H]12,-0.0293
3,CC(C)(C)N1C(=O)[C@H]2[C@H]3[C@H](O)[C@H](O)CC(=O)[C@@H]3CC[C@H]2C1=O,-0.642
4,CC(=O)OC[C@H]1O[C@H](CC=NO[C@H](C)c2cn([C@H](CO)Cc3ccccc3)nn2)C=C[C@@H]1OC(C)=O,0.0573
5,C=Cc1ccc([C@H]2N[C@H](C(=O)O)CC[C@@H]2C)cc1,-0.719
6,O=C(C=Cc1ccc2c(c1)OCO2)c1ccc(F)cc1,0.0796
7,C[C@@H]1CC[C@H]2C(=O)O[C@@H](Cc3ccccc3)CN2[C@H]1c1ccc(Br)cc1,0.376
8,C=CC1=C[C@H](O)[C@@H]2O[C@@H]2C12OCCCO2,0.429
9,CCN1C(=O)[C@H]2[C@H]3[C@H](O)[C@H](O)CC(=NO[C@@H](C)c4cn([C@H](CO)Cc5ccccc5)nn4)[C@@H]3CC[C@H]2C1=O,0.752
10,CCOC(=O)[C@H](Cc1ccccc1)NC(=O)CCC1CC(OC(=O)NCc2ccc3c(c2)OCO3)CC2(CCCC(COC(=O)NCCC(C)C)O2)O1 (some centres not stated),0.894
11,O=C1[C@H]2[C@H]3[C@H](O)[C@H](O)CC(=NOC[C@@H](O)COCc4ccco4)[C@H]3CC[C@H]2C(=O)N1C[C@@H]1CCCO1,-1.27
12,CC(C)=NO[C@H](C)c1cn([C@H](CO)Cc2ccccc2)nn1,0.991
13,O=C1CCCC=C1C(O)CCCCBr (configuration not stated),0.798
14,COC(=O)CC=C[C@@H](C)[C@@H](C=NOC[C@@H](O)[C@H]1O[C@@H]2OC(C)(C)O[C@@H]2[C@H]1O)NS(=O)(=O)c1ccc(C)cc1,-0.174
15,CCOC(=O)[C@H](Cc1ccccc1)NC(=O)CCC1CC(OC(=O)NCCc2ccc(F)cc2)CC2(CCCC(COC(=O)NCc3ccccc3)O2)O1 (some centres not stated),0.282
16,COC(=O)CC=C[C@@H](C)[C@@H](C=NOC(C)CN1CCCc2nc(C)c(C)cc21)OC (some centres not stated),0.233
17,O=C1CCCC=C1C(O)CCOC(c1ccccc1)(c1ccccc1)c1ccccc1 (configuration not stated),-0.302
18,C[C@@H]1C=CCC(=O)OC[C@H]2O[C@@H](C=C[C@@H]2O)[C@H](C)C=CCC(=O)OC1,-1.06
19,CO[C@@H]1C=CCC(=O)N[C@@H](C)C(=O)OC[C@@H](OC)[C@H](C)CCCC(=O)OC[C@H]1C,-1.64
20,Cc1ccc(S(=O)(=O)OC[C@H]2CN3[C@H](c4ccc(Br)cc4)[C@@H](C)CC[C@H]3C(=O)O2)cc1,0.596
21,CC(C)=CCCC(C)=CCON=C1C[C@@H](O)[C@@H](O)[C@@H]2[C@@H]3C(=O)N(C4CCCCC4)C(=O)[C@@H]3CC[C@@H]12,-0.229
22,O=C1C=C[C@@H](O)[C@@H]2[C@@H]3C(=O)N(C[C@@H]4CCCO4)C(=O)[C@@H]3CC[C@@H]12,0.418
23,CCOC(=O)[C@H](CC(C)C)NC(=O)CCC1CC(OC(=O)NCc2cccc3ccccc23)CC2(CCCC(COC(=O)NCCCN3CCCC3=O)O2)O1 (some centres not stated),0.634
24,Cc1ccc(S(=O)(=O)N[C@H]2COC(=O)CC=C[C@@H](C)COC(=O)CC=C[C@@H]2C)cc1,-1.08
25,Cn1c(=O)n2n(c1=O)[C@H]1[C@H](O)[C@@H]3O[C@@H]3C(=O)[C@H]1CC2,0.289
26,O=C1C[C@@H](O)[C@@H](O)[C@@H]2[C@@H]3C(=O)N(C[C@@H]4CCCO4)C(=O)[C@@H]3CC[C@@H]12,0.517
27,COc1ccc(O[C@H]2C=C[C@@H](c3ccccc3)O[C@@H]2CON=C2[C@H]3CCn4c(=O)n(-c5ccccc5)c(=O)n4[C@H]3[C@H](O)[C@@H]3O[C@H]23)cc1,0.335
